Screens deposited in PubChem by The Scripps Research Institute Molecular Screening Center.
TEAD-YAP inh – TEAD-YAP interaction inhibition; AID 1259422; HEK-TIYL cells, TEAD-Gal4/YAP UAS-luciferase luminescence; inhibition, % at 9.12 µM; 1.4% of 640,000 active; in the data active means inhibition above about 32%
MITF primary – human MITF inhibition, primary screen; O75030; AlphaScreen MITF homodimerization, bead proximity signal; inhibition, % at 2.6 µM; 0.91% of 650,000 active; AID 1259374; in the data active means inhibition above about 50%
GPR151 activ – human GPR151 activation. Q8TDV0. PathHunter beta-arrestin GPR151 cells, luminescence. activation, % at 11.2 µM. 1% of 650,000 active. AID 1508602; in the data active means activation above about 4.9%
FBW7 activator – activators of human E3 ligase FBW7; Q969H0; AlphaScreen FBW7–phospho-cyclin E peptide binding, activator screen; normalized activity (activation), % at 26.1 µM; 0.13% of 650,000 active; AID 1259310; in the data active means normalized activity above about 1.9%;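 further: purified mutant Fbw7 with reduced substrate affinity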
Target sequence (Q969H0 whole entry, looked up): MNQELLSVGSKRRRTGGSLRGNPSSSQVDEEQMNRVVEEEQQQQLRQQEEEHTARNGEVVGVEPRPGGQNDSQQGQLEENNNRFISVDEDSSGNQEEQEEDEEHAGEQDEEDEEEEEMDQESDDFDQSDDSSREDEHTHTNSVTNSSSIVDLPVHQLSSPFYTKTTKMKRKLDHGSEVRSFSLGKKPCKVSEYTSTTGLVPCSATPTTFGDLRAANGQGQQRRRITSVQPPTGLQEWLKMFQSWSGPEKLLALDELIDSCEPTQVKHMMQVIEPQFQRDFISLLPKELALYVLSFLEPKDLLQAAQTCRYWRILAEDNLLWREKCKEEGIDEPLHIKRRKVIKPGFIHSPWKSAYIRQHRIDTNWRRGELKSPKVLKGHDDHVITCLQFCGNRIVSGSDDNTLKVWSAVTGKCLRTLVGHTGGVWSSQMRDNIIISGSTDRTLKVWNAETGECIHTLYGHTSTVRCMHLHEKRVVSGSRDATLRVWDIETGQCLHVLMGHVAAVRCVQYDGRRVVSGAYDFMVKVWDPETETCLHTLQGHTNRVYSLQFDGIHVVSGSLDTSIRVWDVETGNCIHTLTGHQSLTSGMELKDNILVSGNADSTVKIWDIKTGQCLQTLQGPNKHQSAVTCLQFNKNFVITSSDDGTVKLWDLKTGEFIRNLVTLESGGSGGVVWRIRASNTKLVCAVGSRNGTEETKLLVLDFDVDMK
GPR151 confirm – human GPR151 activation, confirmation screen; shares compounds with GPR151 activ; GPR151 PathHunter beta-arrestin cells, luminescence, 90 min; % of EA-reagent control over plate median; activation, % at 11.2 µM; 6,700 tested, under 10 active;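 active means mean percent activation across replicates above the confirmation screen cutoff of 4.91%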
GPR119 ag – GPR119 activation, counter-screen for GPR151 activators | 0.3% of 6,700 active | GPR119 PathHunter beta-arrestin cells, luminescence, 90 min; 0 = compound-well median, 100 = enzyme-acceptor control | activation, % at 11.2 µM | shares compounds with GPR151 activ;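 active means mean percent activation in the counterscreen above 29.09%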;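 further: counterscreen on off-target GPR119 to flag nonselective hits from the GPR151 activator screen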
Large screens that a line does not name were inactive (follow-up assays come after a bar, where shown); ! = a repeat was not active. The list is not random: actives were taken first. Their share in the collection is about 3.5%.

COCc1c(C#N)c(Cl)nc(C)c1[N+](=O)[O-]	none
CCOC(=O)c1ccccc1NC(=O)CN(c1ccc(Cl)c(Cl)c1)S(C)(=O)=O	GPR151 activ 18.3 | GPR151 confirm inactive | GPR119 ag inactive
CCN(CC)CCNC(=O)c1cc(Cl)c(N)cc1OC	GPR151 activ 6.6! | GPR151 confirm inactive | GPR119 ag inactive
COc1ccc(NC(=S)NC(=O)c2ccc3c(c2)OCO3)c([N+](=O)[O-])c1	GPR151 activ 7.0 | GPR151 confirm inactive | GPR119 ag inactive
COc1c(C)cccc1C(=O)Nc1cccc(-c2nc3ncccc3o2)c1	GPR151 activ 7.4 | GPR151 confirm inactive | GPR119 ag inactive
O=C1CCCc2nc(N3CCN(Cc4ccccc4)CC3)ncc21	GPR151 activ 6.9 | GPR151 confirm inactive | GPR119 ag inactive
CC(C)C1Oc2ccccc2N(CC(=O)NCCCN2C(C)CCCC2C)C1=O (stereo not drawn)	GPR151 activ 5.0 | GPR151 confirm inactive | GPR119 ag inactive
C=CCN(c1ccc(C(=O)Nc2ccc(Cl)cc2)cc1)S(C)(=O)=O	GPR151 activ 9.2 | GPR151 confirm inactive | GPR119 ag inactive
O=C1C2C3CCC(C3)C2C(=O)N1c1ccc(F)cc1Cl (stereo not drawn)	none
COc1ccc(NC(=O)Cc2ccc(OC)c(OC)c2)c(OC)c1	none
O=C(Nc1ccc2oc(-c3ccc(Cl)cc3)nc2c1)c1ccc(Cl)c([N+](=O)[O-])c1	none
O=C(Cn1cccc1)NCc1ccc(F)cc1	none
O=C(NC(=S)NCc1ccccc1)c1ccccc1F	GPR151 activ 7.0 | GPR151 confirm inactive | GPR119 ag inactive
CS(=O)(=O)N1CCN(C(=O)c2ccc(Cl)cc2)CC1	GPR151 activ 7.8 | GPR151 confirm inactive | GPR119 ag inactive
CCOc1ccc(-n2c(SCC(=O)Nc3ccccc3OCC)nc3n[nH]c(C)c3c2=N)cc1	none
O=C(Nc1ccc(F)cc1)c1ccc(Cl)cc1Cl	none
CC1CCCCN1Cc1ccc(C(=O)NCc2cnc3ccccc3c2)c(=O)[nH]1 (stereo not drawn)	GPR151 activ 10.8 | GPR151 confirm inactive | GPR119 ag inactive
CC(=O)c1cccc(NC(=O)c2ccc(C)cc2)c1	none
COC(=O)CSc1nc(N)c(C#N)c(-c2ccco2)c1C#N	none
COCC(C)NC(=O)CSc1nc(C)nc2sc(-c3ccccc3)cc12 (stereo not drawn)	none
CCOC(=O)c1c(NC(=O)c2ccc(C(F)(F)F)cc2)sc2c1CCCC2	none
O=C(CCn1c(=O)[nH]c2ccsc2c1=O)N(Cc1ccccc1)Cc1ccccc1	none
O=C(Nc1cnc2c(C(=O)O)cccn2c1=O)c1ccc(F)cc1	none
CCOc1cc(CN2CCc3nnc(C(NS(C)(=O)=O)C(C)C)n3CC2)ccc1O (stereo not drawn)	GPR151 activ 8.1 | GPR151 confirm inactive | GPR119 ag inactive
O=C1CC(C(=O)Nc2ccc(C(=O)Nc3ccccc3[N+](=O)[O-])cc2)C2(CCCCC2)O1 (stereo not drawn)	none
CN(C)c1cc(-n2nc(-c3ccccc3)cc2-c2ccccc2)ncn1	none
O=C(Nc1ccc2c(c1)Nc1ccccc1CC2)c1ccccc1	none
O=C(COc1ccc(Cl)cc1)Nc1ccc(Cc2ccncc2)cc1	GPR151 activ 5.4 | GPR151 confirm inactive | GPR119 ag inactive
Cn1cccc1-c1nc2ccc(N)cc2[nH]1	GPR151 activ 6.3 | GPR151 confirm inactive | GPR119 ag inactive
CC1(C2CCN(Cc3nc(-c4ccccc4)cs3)CC2)NC(=O)NC1=O (stereo not drawn)	GPR151 activ 5.6 | GPR151 confirm inactive | GPR119 ag inactive
Cc1nc2c(c(N3CCCC3)n1)CN(S(=O)(=O)c1cccs1)CC2	none
CN(C)N1C(N)=C(C#N)C(c2ccc3ccccc3c2)C2=C1CCCC2=O (stereo not drawn)	GPR151 activ 5.9 | GPR151 confirm inactive | GPR119 ag inactive
CC(=O)Nc1ccc(Nc2cc(-c3c(C)nn(C)c3C)nc(N)n2)cc1	none
CCOC(CCn1c(=S)[nH]c2ccccc2c1=O)OCC	none
CCOC(=O)c1c(C)n(C)c2c1cc(O)c1ccccc12	GPR151 activ 6.1 | GPR151 confirm inactive | GPR119 ag inactive
CC(C)c1cc(CNC(=O)c2cc(COc3ccc4ncccc4c3)on2)on1	none
C=CCn1c(COc2cccc(C)c2C)n[nH]c1=S	GPR151 activ 5.0 | GPR151 confirm inactive | GPR119 ag inactive
O=C1NC2(CCN(Cc3cccs3)CC2)Oc2ccccc21	none
COC(=O)CN1C(=O)COc2cc(S(=O)(=O)N3CCCCCC3)ccc21	GPR151 activ 5.8 | GPR151 confirm inactive | GPR119 ag inactive
COc1ccc(NC(=S)NN2CCOCC2)cc1OC	GPR151 activ 14 | GPR151 confirm inactive | GPR119 ag inactive
O=C(Nc1ccc(Br)cc1C(=O)c1ccccc1)c1ccc(Nc2nc(-c3ccccc3)c3cc(Cl)ccc3n2)cc1	none
CC(C)(C)C(=O)NC(=O)Nc1nccc2cccnc12	none
COc1ccc(C#C[C@@H]2C=C[C@H](OC(C)=O)[C@@H](COC(C)=O)O2)cc1	GPR151 activ 9.3! (no result: TEAD-YAP inh) | GPR151 confirm inactive | GPR119 ag inactive
CCC(C)c1ccccc1OCCOCCN1CCCC1 (stereo not drawn)	none
O=C(NCc1ccccc1)c1ccc2c(=O)n(Cc3cccc(Br)c3)c(=S)[nH]c2c1	none
O=C(Nc1ccc2[nH]ncc2c1)[C@H]1CCN(C(=O)[C@@H](O)CSc2ccc(Br)cc2)C1	GPR151 activ 5.7 | GPR151 confirm inactive | GPR119 ag inactive
COC(=O)C1=C(C)NC2=C(C(=O)c3ccccc32)C1c1cc(Br)ccc1OCc1ccc(F)cc1 (stereo not drawn)	none
CN(Cc1nc(-c2cccnc2)no1)S(=O)(=O)c1ccc(Br)cc1	none
O=C(Cc1ccc(N2CCC(NCCn3ccnc3)CC2)cc1)NCCc1cccc(F)c1	GPR151 activ 6.0 | GPR151 confirm inactive | GPR119 ag inactive
Cc1ccc(S(=O)(=O)NC(=O)N2c3ccccc3CCc3ccccc32)cc1	GPR151 activ 7.4 | GPR151 confirm inactive | GPR119 ag inactive
Cc1nc2sc3c(c2c(=O)n1-n1cccc1)CCCC3	GPR151 activ 5.9 | GPR151 confirm inactive | GPR119 ag inactive
CCOC(=O)N1CCN(c2c(NC3CCCCC3)c(=O)c2=O)CC1	none
CN1CCN(C(c2ccccc2)c2ccc(Cl)cc2)CC1 (stereo not drawn)	GPR151 activ 6.4! | GPR151 confirm inactive | GPR119 ag inactive
